From PubChem BioAssay
“And” between values parts separate entries of the source, which are not always exact repeats. Equal entries are not always repeated. The source made the active and inactive calls.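 The calls were made as follows, unless noted: active = normalized viability below 100% at a tested concentration; inactive = the rest.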

How the values were obtained:
[1] = Wnt pathway potentiators raising nuclear beta-catenin – imaging, WNT3A-conditioned medium, mouse C2C12, NPC library, primary screen (AID 1117326; in the data active = nuclear beta-catenin stimulation mostly above about 4.2%, no sharp cut-off; inactive = mostly below about 10%); conditions: stronger effect = higher value
[2] = stimulators of insulin release from INS-1E, primary screen, cell-based, 5 mM glucose, NPC library (AID 1117329;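 active = compound raises insulin release from rat beta cells at 5 mM glucose, no numeric limit stated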); conditions: rat INS-1E insulin secretion, at 10 µM, stronger effect = higher value
[3] = growth inhibition of GSK3B-pretreated HCT116 cells – cell-based, CellTiter-Glo, 0.2 to 20 µM (AID 1117336;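 active = compounds lowering colon cancer cell viability after pretreatment blocking the GSK3B kinase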); conditions: HCT116 viability after GSK3B inhibitor, at 20 µM, stronger effect = higher value
[4] = inhibition of endothelial tube formation, primary screen, imaging, VEGF stimulated, CD31 staining, tube area, NPC library (AID 1117340;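 active = compound that reduces growth-factor-driven endothelial tube area in a mixed cell culture, no cutoff stated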); conditions: VEGF-stimulated ADSC/ECFC co-culture, at 10 µM, stronger effect = higher value
[5] = GLP1 release stimulators, primary, NCI-H716, NPC library (AID 1117341;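 active = compound raises GLP1 secretion from the human gut endocrine cells, with no numeric limit stated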); conditions: NCI-H716 cells, at 10 µM, stronger effect = higher value
[6] = HCT116 colon cancer cell growth inhibition, primary screen, CellTiter-Glo luminescence, NPC library (AID 1117342;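 active = compounds that lower survival of HCT116 colon cancer cells in the luminescence readout, no numeric limit stated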); conditions: at 20 µM (top of the series)
[7] = reduced SW480 viability measured with CellTiter-Glo, NPC library, primary (AID 1117343;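 active = compounds that lower viability of the colon cancer cells in the luminescence readout, with no numeric limit stated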); conditions: CellTiter-Glo luminescence; at 20 µM (top of the series)
[8] = NPC library primary testing for decreased DLD-1 cell viability via CellTiter-Glo (AID 1117346;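 active = compounds that lower survival of DLD-1 colon cancer cells in the luminescence readout, no cutoff given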); conditions: DLD-1 viability, CellTiter-Glo luminescence; at 20 µM (top of the series)
[9] = molecular target: 6-phosphogluconate dehydrogenase, decarboxylating (Homo sapiens) (UniProt P52209); test: inhibition of human phosphogluconate dehydrogenase – biochemical, recombinant enzyme, NADPH absorbance, primary screen (AID 1159550;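 active = at least 20% inhibition of 6-phosphogluconate dehydrogenase activity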); conditions: recombinant 6PGD, NADPH absorbance 341 nm; at 10 µM; stronger effect = higher value
[10] = EMT-state selective cytotoxicity in co-culture – imaging, PC-3E GFP, TEM4-18 mCherry, primary screen (AID 1345086;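 active = compounds killing one labelled cell type while sparing the other, by normalised counts and ratio limits, not self-fluorescent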;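 as to all read-outs here: cells exposed to compound for 72 h before imaging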;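 as to red/green cell ratio (normalised): normalised mesenchymal count divided by normalised epithelial count so high means epithelial killing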); conditions: PC-3E GFP / TEM4-18 mCherry co-culture, imaging cell counts, at 1 µM; for red/green cell ratio (normalised): actives lie on both sides, counts scaled to control wells, 1 = unselective
[11] = MELAS cybrid and Rieske KO viability enhancers – cell-based, MELAS cybrids, Rieske KO mouse fibroblasts, CellTiter-Glo, primary screen (AID 1508586;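 active = mean z-score across replicates of 1.96 or higher in either the MELAS or the Rieske mutant cell line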;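 also: z relative to plate mean and SD of compound and empty wells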); conditions: low glucose
[12] = drug combination growth inhibition, ovarian cancer – cell-based, oncology-focused library, rucaparib conditional, profiling panel (AID 1508598); conditions: patient-derived ovarian cancer cells, CellTiter-Glo viability, 144 h, stronger effect = lower value
[13] = molecular target: NAD(+) hydrolase SARM1 (Homo sapiens) (UniProt Q6SZW1); test: blocking NAD cleavage by SARM1 SAM-TIR – cell lysate, NAD-Glo luminescence (AID 1508614;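 active = compound whose remaining NAD level is above about 45 nM, limit read from the data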;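 also: higher remaining NAD means stronger inhibition of SARM1 NADase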); conditions: SAM-TIR HEK293T lysate NADase, at 1 µM, stronger effect = higher value
F380Y = test: BK channel mutant inhibitors and activators – cell-based, U2OS BacMam, thallium flux, beta subunits, selectivity assay, profiling panel (AID 1259406;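 active = thallium flux through the channel raised or lowered by more than 3 SD from vehicle-only wells, actives on both sides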;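 also: initial slope of Thallos dye fluorescence rise after thallium is added; log ratio against the mean of 0.3% DMSO vehicle wells on the same plate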); conditions: U2OS BacMam BK variants, at 30 µM
F380Y/beta1 = test: as above; conditions: U2OS BacMam BK variants, at 30 µM
F380Y/beta2Delta = test: as above; conditions: U2OS BacMam BK variants, at 30 µM
F380Y/beta4 = test: as above; conditions: U2OS BacMam BK variants, at 30 µM
[14] = molecular target: Calcium-activated potassium channel subunit alpha-1 (Homo sapiens) + Leucine-rich repeat-containing protein 26 (Homo sapiens) (UniProt Q12791+Q2I0M4); test: as above; conditions: U2OS BacMam BK variants, F380Y/Slo1WT/gamma1, at 30 µM
R275C = test: as above; conditions: U2OS BacMam BK variants, at 30 µM
[15] = viability loss with induced miR-34 in A549 – imaging, A549 dox-inducible miR-34, nuclei and caspase counts, primary screen (AID 1347080;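 active = compounds whose cell count with miR-34 switched on is under 0.7 times the count with it off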); conditions: A549 miR-34 inducible, Hoechst nuclei count, 48 h
[16] = measured here: epithelial PC-3E GFP cell survival
[17] = measured here: mesenchymal TEM4-18 mCherry cell survival
[18] = MELAS cybrid survival, CellTiter-Glo 48 h, stronger effect = higher value
[19] = Rieske KO mouse fibroblast survival, CellTiter-Glo 72 h

Sequence of 6-phosphogluconate dehydrogenase, decarboxylating (Homo sapiens) (P52209 whole entry, looked up): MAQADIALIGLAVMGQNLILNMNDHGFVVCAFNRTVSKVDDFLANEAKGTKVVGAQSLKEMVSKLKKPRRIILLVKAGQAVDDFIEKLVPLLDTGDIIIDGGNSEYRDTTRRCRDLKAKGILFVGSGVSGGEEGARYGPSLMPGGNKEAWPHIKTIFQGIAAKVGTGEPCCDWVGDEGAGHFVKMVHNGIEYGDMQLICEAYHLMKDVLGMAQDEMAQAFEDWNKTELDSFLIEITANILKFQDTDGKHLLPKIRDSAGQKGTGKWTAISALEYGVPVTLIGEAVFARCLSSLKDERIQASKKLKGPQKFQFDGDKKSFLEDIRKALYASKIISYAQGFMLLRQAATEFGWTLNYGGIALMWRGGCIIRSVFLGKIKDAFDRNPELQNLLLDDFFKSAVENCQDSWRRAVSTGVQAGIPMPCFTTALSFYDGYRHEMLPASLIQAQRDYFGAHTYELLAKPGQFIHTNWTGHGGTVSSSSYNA
Sequence of Calcium-activated potassium channel subunit alpha-1 (Homo sapiens) + Leucine-rich repeat-containing protein 26 (Homo sapiens) (Q2I0M4 whole entry, looked up, one chain of several): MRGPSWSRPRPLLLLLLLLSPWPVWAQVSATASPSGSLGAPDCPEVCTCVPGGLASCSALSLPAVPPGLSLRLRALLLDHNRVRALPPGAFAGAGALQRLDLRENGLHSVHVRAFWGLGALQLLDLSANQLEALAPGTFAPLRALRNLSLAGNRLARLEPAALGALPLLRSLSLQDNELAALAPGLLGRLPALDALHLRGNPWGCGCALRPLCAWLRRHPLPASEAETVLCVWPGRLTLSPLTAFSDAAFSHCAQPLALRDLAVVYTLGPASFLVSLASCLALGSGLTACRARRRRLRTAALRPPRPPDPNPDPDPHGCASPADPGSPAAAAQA
Sequence of NAD(+) hydrolase SARM1 (Homo sapiens) (Q6SZW1 whole entry, looked up): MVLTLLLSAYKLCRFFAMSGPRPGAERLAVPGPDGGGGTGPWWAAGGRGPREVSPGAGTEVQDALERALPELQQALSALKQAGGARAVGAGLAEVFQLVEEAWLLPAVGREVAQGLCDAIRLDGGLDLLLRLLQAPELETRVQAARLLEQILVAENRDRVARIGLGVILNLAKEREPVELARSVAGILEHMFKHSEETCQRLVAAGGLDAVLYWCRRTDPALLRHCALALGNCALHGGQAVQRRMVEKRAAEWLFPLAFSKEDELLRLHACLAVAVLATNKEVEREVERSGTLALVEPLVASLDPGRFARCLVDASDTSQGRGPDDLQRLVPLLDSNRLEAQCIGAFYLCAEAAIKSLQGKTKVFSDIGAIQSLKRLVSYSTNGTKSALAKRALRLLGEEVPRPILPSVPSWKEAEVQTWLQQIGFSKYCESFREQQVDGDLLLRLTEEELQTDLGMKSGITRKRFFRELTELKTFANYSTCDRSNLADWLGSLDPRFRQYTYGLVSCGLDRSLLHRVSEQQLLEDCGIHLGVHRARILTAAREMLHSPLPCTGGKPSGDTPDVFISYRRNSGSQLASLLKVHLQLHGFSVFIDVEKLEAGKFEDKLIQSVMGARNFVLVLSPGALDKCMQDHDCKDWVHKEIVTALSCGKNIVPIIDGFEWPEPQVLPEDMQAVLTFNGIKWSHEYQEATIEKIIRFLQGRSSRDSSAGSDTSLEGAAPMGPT

O=c1[nH]cc(F)c(=O)[nH]1
nuclear beta-catenin stimulation ([1]; at 10 µM): 6.3% (inactive) | nuclear beta-catenin stimulation ([1]; stimulation, at 2 µM): 1.7% | insulin secretion stimulation [2]: -3% (inactive) | viability decrease [3]: 87.4% (active) | tube area decrease [4]: 56.6% (active) | GLP1 secretion stimulation [5]: -0.1% (inactive) | inhibition of viability [6]: 75.1% (active) | viability decrease (inhibition) [7]: 28.6% (inactive) | viability decrease (inhibition) [8]: 26.6% (inactive) | inhibition [9]: -1.95% (inactive) | red/green cell ratio (normalised) [10]: 0.94 (inactive) | normalised cell number [10, 16]: 0.82 | normalised cell number [10, 17]: 0.77 | z-score [11, 18]: -0.415 (inactive) and 0.96 (inactive) and 1.17 | z-score [11, 19]: 0.32 and 1.37 and 2.42 | viability ([12]; at 0.000305 µM, OCI-C5x cells, with rucaparib 10 µM, 100% = cells with rucaparib alone): 118% (inactive) | viability ([12]; at 0.000305 µM, OCI-C5x cells, without rucaparib): 111% (inactive) | viability ([12]; at 0.000305 µM, OCI-P5x cells, with rucaparib 20 µM, 100% = cells with rucaparib alone): 113% (inactive) | viability ([12]; at 0.000305 µM, OCI-P5x cells, without rucaparib): 111% (inactive) | viability ([12]; at 0.00122 µM, OCI-C5x cells, with rucaparib 10 µM, 100% = cells with rucaparib alone): 121% (inactive) | viability ([12]; at 0.00122 µM, OCI-C5x cells, without rucaparib): 108% (inactive) | viability ([12]; at 0.00122 µM, OCI-P5x cells, with rucaparib 20 µM, 100% = cells with rucaparib alone): 115% (inactive) | viability ([12]; at 0.00122 µM, OCI-P5x cells, without rucaparib): 115% (inactive) | viability ([12]; at 0.00488 µM, OCI-C5x cells, with rucaparib 10 µM, 100% = cells with rucaparib alone): 115% (inactive) | viability ([12]; at 0.00488 µM, OCI-C5x cells, without rucaparib): 115% (inactive) | viability ([12]; at 0.00488 µM, OCI-P5x cells, with rucaparib 20 µM, 100% = cells with rucaparib alone): 104% (inactive) | viability ([12]; at 0.00488 µM, OCI-P5x cells, without rucaparib): 98.7% (active) | viability ([12]; at 0.0195 µM, OCI-C5x cells, with rucaparib 10 µM, 100% = cells with rucaparib alone): 129% (inactive) | viability ([12]; at 0.0195 µM, OCI-C5x cells, without rucaparib): 101% (inactive) | viability ([12]; at 0.0195 µM, OCI-P5x cells, with rucaparib 20 µM, 100% = cells with rucaparib alone): 111% (inactive) | viability ([12]; at 0.0195 µM, OCI-P5x cells, without rucaparib): 106% (inactive) | viability ([12]; at 0.0781 µM, OCI-C5x cells, with rucaparib 10 µM, 100% = cells with rucaparib alone): 103% (inactive) | viability ([12]; at 0.0781 µM, OCI-C5x cells, without rucaparib): 102% (inactive) | viability ([12]; at 0.0781 µM, OCI-P5x cells, with rucaparib 20 µM, 100% = cells with rucaparib alone): 106% (inactive) | viability ([12]; at 0.0781 µM, OCI-P5x cells, without rucaparib): 102% (inactive) | viability ([12]; at 0.313 µM, OCI-C5x cells, with rucaparib 10 µM, 100% = cells with rucaparib alone): 121% (inactive) | viability ([12]; at 0.313 µM, OCI-C5x cells, without rucaparib): 105% (inactive) | viability ([12]; at 0.313 µM, OCI-P5x cells, with rucaparib 20 µM, 100% = cells with rucaparib alone): 99.1% (active) | viability ([12]; at 0.313 µM, OCI-P5x cells, without rucaparib): 100% (inactive) | viability ([12]; at 1.25 µM, OCI-C5x cells, with rucaparib 10 µM, 100% = cells with rucaparib alone): 145% (inactive) | viability ([12]; at 1.25 µM, OCI-C5x cells, without rucaparib): 123% (inactive) | viability ([12]; at 1.25 µM, OCI-P5x cells, with rucaparib 20 µM, 100% = cells with rucaparib alone): 99.6% (active) | viability ([12]; at 1.25 µM, OCI-P5x cells, without rucaparib): 102% (inactive) | viability ([12]; at 5 µM, OCI-C5x cells, with rucaparib 10 µM, 100% = cells with rucaparib alone): 236% (inactive) | viability ([12]; at 5 µM, OCI-C5x cells, without rucaparib): 146% (inactive) | viability ([12]; at 5 µM, OCI-P5x cells, with rucaparib 20 µM, 100% = cells with rucaparib alone): 82.4% (active) | viability ([12]; at 5 µM, OCI-P5x cells, without rucaparib): 73.4% (active) | remaining NAD [13]: 10 nM (inactive) | log fold change Tl+ flux (F380Y): -0.0334 (inactive) | log fold change Tl+ flux (F380Y/beta1): 0.0119 (inactive) | log fold change Tl+ flux (F380Y/beta2Delta): -0.0613 (inactive) | log fold change Tl+ flux (F380Y/beta4): -0.0444 (inactive) | log fold change Tl+ flux [14]: -0.0276 (inactive) | log fold change Tl+ flux (R275C): -0.0492 (inactive)

CN(C)CCc1c[nH]c2ccc(C[C@H]3COC(=O)N3)cc12
nuclear beta-catenin stimulation ([1]; at 10 µM): 0.3% (inactive) | nuclear beta-catenin stimulation ([1]; stimulation, at 2 µM): 1.8% | insulin secretion stimulation [2]: 1.2% (inactive) | viability decrease [3]: 14.8% (inactive) | tube area decrease [4]: -1.1% (inactive) | GLP1 secretion stimulation [5]: -0.5% (inactive) | inhibition of viability [6]: 13.1% (inactive) | viability decrease (inhibition) [7]: 26.5% (inactive) | viability decrease (inhibition) [8]: 24.6% (inactive) | inhibition [9]: 8.76% (inactive) | red/green cell ratio (normalised) [10]: 0.98 (inactive) | normalised cell number [10, 16]: 1.02 | normalised cell number [10, 17]: 1 | fold change ([15]; stronger effect = lower value, cell number ratio, induced over uninduced): 0.877 (inactive) | fold change ([15]; measured here: relative caspase fold change +Dox/-Dox): 1.39 | cell count ([15]; measured here: total cells with miR-34 induction, stronger effect = lower value): 11600 | cell count ([15]; measured here: total cells without miR-34 induction): 13300 | z-score [11, 18]: 0.816 (inactive) | z-score [11, 19]: -0.25 | remaining NAD [13]: 10 nM (inactive) | log fold change Tl+ flux (F380Y): 0.0506 (inactive) | log fold change Tl+ flux (F380Y/beta1): 0.00826 (inactive) | log fold change Tl+ flux (F380Y/beta2Delta): -0.0158 (inactive) | log fold change Tl+ flux (F380Y/beta4): 0.0115 (inactive) | log fold change Tl+ flux [14]: 0.0131 (inactive) | log fold change Tl+ flux (R275C): -0.02 (inactive)
